Among all 320,000 compounds or so, about 2,100 (0.66%) were called active. Inconclusive results (about 53%) are left out. Calls come from the whole dose curve; as a rule, active = well fitted inhibition curve with a large enough effect in the signal ratio, with a control signal flat (not every such curve was filed as active); inconclusive = small, poorly fitted or top-dose-only effect, or effect the other way, or a change in a side signal; inactive = flat fitted curve, though single readings scatter; the % refers to the signal ratio. What follows is part of a selection rich in actives, with near analogues and random picks from the rest.
Potency is the fitted concentration of half-maximal effect.

The assay is described as follows: qHTS Assay for Lipid Storage Modulators in Drosophila S3 Cells.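 For cell number change: cells counted by Cell Tracker Red CMTPX staining in the red channel.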 For lipid storage change, negative = inhibition: % is set by controls: 0 for no effect and ±100 for the full control effect. The following applies: BODIPY lipid droplet fluorescence, 18-24 h, cells fed with added oleic acid; cell number change: measured here: cell count max response; series mostly up to 46.1 µM; lipid storage change, negative = inhibition: at the top concentration. The gist of the method:
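Drosophila S3 cells loaded with oleic acid (400 uM, as added) and compounds at several concentrations; lipid droplets imaged by 488-nm laser-scanning cytometry, 500–530 nm intensity and object ratio to cell channel. Percent activity normalized to 20 uM Triacsin C.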
Consider `CC1=N/C(=C/c2cccnc2)C(=O)O1`, for which the “lipid storage change, negative = inhibition” value was 0.341% (inactive) and the cell number change is -0.0715%.
On the same counts, the results for `CC1(C(=O)OCc2cc(=O)n3cc(Br)ccc3n2)CC1(Cl)Cl` (centres undefined) are 28.5% (inactive) and 20.1%.
As for `N=c1c(S(=O)(=O)c2ccc(Cl)cc2)cc2c(=O)n3ccccc3nc2n1C1CCCC1`, the Potency was 13 µM (active).
As for `COc1cccc(N2C(=NC(=O)CCC3CCCC3)SC3CS(=O)(=O)CC32)c1` (centres undefined), the Potency was 11.6 µM (active) and the cell number change was 4.89%.
For `O=C(COC(=O)c1cccs1)Nc1ccccc1C(F)(F)F`, the “lipid storage change, negative = inhibition” value is -1.51% (inactive) and the cell number change is -6.32%.
For the molecule `O=C(CS(=O)CC(=O)N(CC(=O)NC1CCCC1)c1ccc2c(c1)OCCO2)Nc1ccc(F)cc1` (centres undefined), the “lipid storage change, negative = inhibition” value is -7.01% (inactive) and the cell number change is 11.4%.
As for `O=c1[nH]c(COc2ccc(Br)cc2Cl)nc2ccccc12`, the “lipid storage change, negative = inhibition” value was 5.12% (inactive) and the cell number change was determined as -15%.
As for `O=C(CCNS(=O)(=O)c1ccccc1F)N1CCN(C(c2ccccc2)c2ccccc2)CC1`, the Potency was 23.1 µM (active).
Take `O=C(Nc1cccc(-n2cnnn2)c1)c1ccco1`: the “lipid storage change, negative = inhibition” value was 9.61% (inactive) and the cell number change stood at -16.6%.
For `COc1ccccc1C(=O)Nc1ccc(Br)cc1C`, the “lipid storage change, negative = inhibition” value was 7.89% (inactive) and the cell number change was 6.15%.
Turning to `CSC1=NCCN1C(=O)c1c(F)cccc1F`, the “lipid storage change, negative = inhibition” value is 3% (inactive) and the cell number change stood at 10.5%.
With `Cc1noc(C)c1COc1ccc(C(=O)O)cc1`, the “lipid storage change, negative = inhibition” value is 3.4% (inactive) and the cell number change was 4.42%.
On the same counts, the results for `Cc1ccc(NC(=O)c2c(F)cccc2Cl)cc1NS(C)(=O)=O` are -2.17% (inactive) and 5.84%.
As for `COc1ccccc1/C=C/C(=O)NCc1cccnc1`, the “lipid storage change, negative = inhibition” value is 11.8% (inactive) and the cell number change stood at -13.8%.
With `CCO[C@H]1OC(C(=O)N2CCN(C)CC2)=C[C@@H](c2ccc(Br)cc2)[C@@H]1CCCO`, the “lipid storage change, negative = inhibition” value was 0.537% (inactive) and the cell number change was 4.76%.
Regarding `C[C@@H](NC(=O)c1nc[nH]c1C(=O)N[C@@H](Cc1ccccc1)C(=O)OCc1ccccc1)c1ccccc1`, the “lipid storage change, negative = inhibition” value is -0.678% (inactive) and the cell number change was -24.1%.
Regarding `CCOc1ccccc1OCC(=O)NN1Cc2ccccc2C1=N`, the molecule was classed as inactive.
Consider `CC(=O)NC(Cc1ccccc1F)C(=O)NC1CCN(C(=O)NCc2ccccc2)CC1` (centres undefined), for which the Potency was 6.51 µM (active) and the cell number change was -14.1%.
With `O=C(Nc1cccc(O)c1)C(=O)Nc1ccccn1`, the “lipid storage change, negative = inhibition” value was 16% (inactive) and the cell number change is 0.58%.
Take `Cc1nnc(NC(=O)c2ccccc2Br)s1`: the “lipid storage change, negative = inhibition” value is 0.131% (inactive) and the cell number change stood at 8.15%.
Regarding `CCCn1c(N)c(C(=O)CN(C)CC(=O)Nc2cc(C)ccc2C)c(=O)[nH]c1=O`, the “lipid storage change, negative = inhibition” value was 26.4% (inactive) and the cell number change is 15.5%.
For `O=C(c1cccc(C(=O)N2CCN(c3ccccc3)CC2)c1)N1CCN(c2ccccc2)CC1`, the “lipid storage change, negative = inhibition” value is 12.8% (inactive) and the cell number change was determined as -3.1%.
As to `COC(=O)Cn1c(=O)cnc2ccccc21`, the Potency was 16.4 µM (active) and the cell number change was 11.6%.
On to `O=C1[C@@H]2Cc3c([nH]c4ccccc34)C(c3ccccc3)N2C(=O)CN1C1CC1` (some centres undefined), for which the Potency was 4.11 µM (active) and the cell number change is -19.8%.
On to `COc1ccc(C2C(C#N)=C(N)OC3=C2C(=O)CC(C)(C)C3)cc1Cn1nc(C)c([N+](=O)[O-])c1C` (centres undefined), for which the “lipid storage change, negative = inhibition” value is 9.69% (inactive) and the cell number change is 4.05%.
Turning to `CCOC(=O)CSc1nc(=O)n2ccccc2n1`, the “lipid storage change, negative = inhibition” value is -14.6% (inactive) and the cell number change is -9.97%.
On to `Cc1c(C(=O)n2cnc3ccccc32)cccc1[N+](=O)[O-]`, for which the “lipid storage change, negative = inhibition” value was 9.85% (inactive) and the cell number change amounted to 23.4%.
Consider `COC(=O)C1(Cc2cc(-c3cccc(Br)c3)no2)CCN(C(=O)OC(C)(C)C)CC1`, for which the “lipid storage change, negative = inhibition” value is 36% (inactive) and the cell number change was 7.19%.
Take `CCCSc1nnc(NC(=O)CSc2nc3[nH]c(=O)cc(O)c3s2)s1`: the “lipid storage change, negative = inhibition” value is -8.42% (inactive) and the cell number change came to -1.41%.
As to `O=C(O)CCCC(=O)Nc1ccc(N=Nc2ccccc2)cc1`, the “lipid storage change, negative = inhibition” value is 0.135% (inactive) and the cell number change is 17%.
As for `O=C(CN1C(=O)/C(=C\c2cccc(Cl)c2)Oc2ccccc21)N1CCN(c2ccccn2)CC1`, the “lipid storage change, negative = inhibition” value is 21.7% (inactive).
With `COc1ccccc1NS(=O)(=O)c1cccc(C(=O)N2CCN(C/C=C/c3ccccc3)CC2)c1`, the “lipid storage change, negative = inhibition” value was -18.7% (inactive) and the cell number change is -3.91%.
For `CCN(/C=N/S(=O)(=O)c1ccc(Cl)cc1)CC`, the “lipid storage change, negative = inhibition” value is -5.13% (inactive) and the cell number change came out at 6.24%.
Turning to `O=c1[nH]c(N2CCCCCC2)nc2ncn(Cc3ccccc3)c12`, the “lipid storage change, negative = inhibition” value was -2.2% (inactive) and the cell number change was 7.21%.
With `CCOC(=O)/C(=N\NC(=O)c1ccccc1)c1ccccc1`, the “lipid storage change, negative = inhibition” value is -1.81% (inactive) and the cell number change is 17.6%.
For the molecule `CCN(C(=O)COC(=O)/C=C/c1ccc(OC(F)F)c(OC)c1)C1CCS(=O)(=O)C1` (centres undefined), the “lipid storage change, negative = inhibition” value is 3.68% (inactive) and the cell number change turned out to be 4.02%.
Take `CCOC(=O)C1CCN(S(=O)(=O)c2ccc(OC)c(OC)c2)CC1`: the outcome was inactive.
Turning to `N/C(=N\OC(=O)c1cccnc1)c1ccccc1Cl`, the “lipid storage change, negative = inhibition” value is -0.604% (inactive) and the cell number change was determined as -1.5%.
Turning to `O=S(=O)(c1cccc2cccnc12)N(CCO)CCO`, the “lipid storage change, negative = inhibition” value was -7.46% (inactive) and the cell number change is -16.7%.
As to `CCOC(=O)C1CCCN(C(=O)c2ccc3nc(-c4ccc(OC)c(OC)c4)c(-c4ccc(OC)c(OC)c4)nc3c2)C1` (centres undefined), the Potency is 4.11 µM (active) and the cell number change was -26.9%.
As for `Nc1oc2ccccc2c(=O)c1-c1ccc2c(c1)OCO2`, the “lipid storage change, negative = inhibition” value is 6.55% (inactive) and the cell number change is 5.77%.
Consider `COc1ccc(CCN(C)C(=O)C(CCSC)NC(=O)c2ccco2)cc1OC` (centres undefined), for which the Potency is 2.31 µM (active) and the cell number change is -10.8%.
For `O=C(NCCS(=O)(=O)N1CCN(c2ccc(F)cc2)CC1)C1CC(=O)N(c2ccccc2)C1` (centres undefined), the outcome was inactive and the cell number change stood at 4.61%.
As to `Cc1cccc(NC(=O)c2cc3c(=O)n4ccccc4nc3n(CC(C)C)c2=N)c1`, the “lipid storage change, negative = inhibition” value was 4.83% (inactive) and the cell number change was 2.38%.
For `CCOc1ccc(NC(=O)c2cc(S(=O)(=O)N3CCOCC3)cs2)cc1`, in that order: -20% (inactive) and -10.9%.
Turning to `CCn1c(SCC(=O)Nc2sc3c(c2C#N)CCC(C(C)(C)C)C3)nnc1-c1ccco1` (centres undefined), the “lipid storage change, negative = inhibition” value is -2.66% (inactive) and the cell number change is -7.68%.
On to `Cc1ccc2c(c1)c1nnc(SCC(=O)NC3CC3)nc1n2C`, for which the Potency was 5.8 µM (active) and the cell number change was 0.855%.
